According to the supplement of paper PMC3334620:
The full ranking holds about 33,000 sequences; the median of “E-score (-0.5 to 0.5)” is about -0.017, and the highest 2% start at about 0.3. This excerpt belongs to a sample that is enriched for the highest values.

Molecular target: T1, Sut1 (UniProt P53032)
T1 sequence: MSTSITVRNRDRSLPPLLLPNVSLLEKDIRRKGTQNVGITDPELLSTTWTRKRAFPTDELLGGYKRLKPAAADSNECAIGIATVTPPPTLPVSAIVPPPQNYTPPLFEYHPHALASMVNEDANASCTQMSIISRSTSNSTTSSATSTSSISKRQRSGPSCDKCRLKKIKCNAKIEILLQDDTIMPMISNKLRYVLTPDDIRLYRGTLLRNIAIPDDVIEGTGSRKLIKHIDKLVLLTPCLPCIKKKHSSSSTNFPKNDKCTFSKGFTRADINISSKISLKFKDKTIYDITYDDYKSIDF
Assay: PBM E-score (8-mer binding enrichment) (E-score (-0.5 to 0.5)); higher = stronger / more preferred TF binding
Conditions: protein concentration: 200 nM; construct: GST-full length
Summary of the method: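 Yeast transcription factors, full-length or as DNA-binding domains, were expressed with a GST tag using PURExpress in vitro transcription/translation. At about 100-200 nM they were applied to universal all-10-mer Agilent arrays, double-stranded by primer extension on fresh or once-stripped slides. Fluorescent anti-GST detected bound protein, and masliner normalised the scans. E-scores for ungapped eight-base words, pooled with reverse complements, came from the Universal PBM Analysis Suite.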

Sequence	PBM E-score
ATCGGAAG	0.253
GCCCGGTA	-0.187
GTTGGTGA	-0.0399
AGTCGGAG	0.316
GACTTATC	-0.0236
GACTCGCA	-0.0641
AGCATACA	0.187
AATAAATA	0.374
AAAATAAA	0.347
AAATGTAG	0.0326
CAAAATTA	0.241
ATCCGAGC	0.0537
GAGTTGAA	0.18
AACAAGCG	-0.0413
ATTCCGGC	0.177
CTGGACTA	-0.0898
CAGGAGAA	0.0231
GATAATTA	0.216
AATTAAAG	0.198
AAAATAGC	0.0485
CCCTCAAA	-0.0431
ACAATCGG	0.259
GCTATATA	0.118

Sequence	PBM E-score
AGAAAGCT	0.126
ACAAATAC	0.205
ATTATTAC	0.278
ACCGAACA	0.121
TCCAGAGA	-0.187
CACCGGTC	-0.223
AGGAGTGA	-0.0299
CTCCGCGA	0.35
AGACGGAG	0.322
CCTCGACA	-0.288
CACTCTGA	-0.165
GGAGTATA	0.311
ACACCGCA	0.0401
AGTGGCGA	0.0883
CTAGCGGA	0.0881
GTTTAAAC	0.31
ATGGAGTA	0.179
AAAATAAC	0.12
AATTTCGG	0.242
TTACGGAA	0.198
CTTCTGGA	-0.0307
CATCGGAG	0.435
GCATTCGA	0.0434

Sequence	PBM E-score
TACTCCGA	0.491
ACGGTATA	-0.115
AGTTTATC	0.17
AGCCTAAC	-0.192
CACACGGA	0.12
AATCTCCT	0.147
ATCAAACG	0.132
AATCGGCG	-0.0941
ATTAATTC	0.298
GCTTAAGA	0.00411
CGGAGCAC	0.175
CTCGCCCC	-0.298
ACACTTGA	-0.00965
CTTCGGTA	0.0563
CGTCTTGA	0.0919
AGAGTCCG	0.449
ACTTTGCG	0.0957
ACTCGGCT	-0.079
GATTGAAC	0.00278
CTATAACA	0.0773
CCGGAGTA	0.49
CTATCGGA	0.337
CGCAAACG	-0.00322

Sequence	PBM E-score
GTTATTTA	0.257
TCCGAAAA	0.353
GCTTTTTA	0.161
AACCAGTC	0.173
GCCCAGCC	-0.184
GAGTTGTA	0.317
CAGACTCC	0.0916
TGGATAAA	0.263
TCCTTCGA	0.11
ATCGGAGA	0.416
CGGACATC	0.406
ACTCAATG	0.104
GATAAATA	0.325
AGGAATAC	-3e-05
GAAGTCTA	0.0111
GTCACAAC	-0.0323
GCGTTACC	-0.158
ATTTAATA	0.265
CTCCGAGC	0.437
AGCCGGTC	-0.166
AGAGAGTA	-0.0447
GACTGATA	0.0856
ACGCGTCG	0.174

Sequence	PBM E-score
ACAGGAGA	-0.137
ACATACTA	0.15
GGCACTCA	-0.374
CGGCCCAA	-0.116
AATTCGGG	0.17
CGCCGAGA	0.0729
ATTATTTG	0.319
AAAACAAA	0.312
AGTATATC	0.12
CTATACTA	0.21
CGCCAAAG	-0.237
AATTAATA	0.327
GCATATCC	-0.196
ACACGGAT	0.0295
AGTGAATA	0.177
GTCCAAAC	-0.0427
ATTCATAA	0.127
AGGGCCCG	-0.184
GCCGTTAA	0.092
GGTGTAGA	-0.149
ATAAAATG	0.289
AGGGGATC	-0.134
GTAACGTA	0.0551

Sequence	PBM E-score
GGACATCC	0.0309
ACTCGTCG	-0.174
GGTCCGGA	0.402
TTATCCAA	0.3
ACCGATCA	0.12
CTTGAATA	0.0931
TAAAACAA	0.207
ACGTCGAT	0.0428
CCCACTAG	-0.248
GTCCTAGA	-0.141
ACACTCGA	-0.106
TGGAATAA	0.122
GTGATAAA	0.0786
GATAGTAC	-0.00235
CCGAGTTC	0.0827
AATTCCCT	-0.0468
TCCACTAA	0.0668
ATTCCGAG	0.341
ATTCCCTA	0.11
TAATATCA	0.306
CTACGGAC	0.169
AAACGGAT	0.209
